From PubChem BioAssay (NCI) come the findings set out here.

Common to all, as to experiment: NCI-60 one-dose screen, 48 h (100 = growth as untreated, 0 = no growth, -100 = all killed)
What all share (conditions): 10 µM unless noted

Experiment [1] relates to HCT-15 colon.
In experiment [2] the test system is HT29 colon.
For experiment [3], the system named is SNB-75 CNS.
The subject of experiment [4] is SNB-19 CNS.
Experiment [5] concerns U251 CNS.
Experiment [6] deals with PC-3 prostate.
For experiment [7], the system named is SK-MEL-5 melanoma.
The test system of experiment [8] is UACC-62 melanoma.
Experiment [9] concerns LOX IMVI melanoma.
The test system of experiment [10] is SK-MEL-28 melanoma.
For experiment [11], the system named is SK-MEL-2 melanoma.
Experiment [12] relates to EKVX NSCLC.
Experiment [13] deals with SN12C renal.
The test system of experiment [14] is UO-31 renal.
In experiment [15] the test system is TK-10 renal.
The test system of experiment [16] is ACHN renal.
Experiment [17] relates to CAKI-1 renal.
For experiment [18], the system named is A498 renal.
The subject of experiment [19] is CCRF-CEM leukemia.
Experiment [20] relates to MOLT-4 leukemia.

Compounds without any hit were thinned out: in the full panel of roughly 83,000, 20% have a hit.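 Growth was measured after 48 h exposure to one concentration of compound in 96-well plates. Values under 10 count as active.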 A number with no mark means an inactive call. Calls of active or inactive are those of the source.

With `N#Cc1c(-c2cccs2)cc(-c2cnccn2)nc1SCC(=O)N/N=C/c1ccncc1`, the growth in experiment [1] was 106%; in experiment [2], 109%; in experiment [3], 99.3%; in experiment [4] it was 101%; in experiment [5], 105%; in experiment [6], 96.4%. In addition, the growth in experiment [7] was 101%; in experiment [8] it was 91.4%; in experiment [9], 101%; in [10], 112%; in [11], 121%; in [12], 99%. Also, the growth is 110% in experiment [13]; 88.4% in experiment [14]; 128% in [15]; 109% in experiment [16]; 95.9% in [17]; 116% in [18]. The growth in [19] was 103%; in [20], 117%.
Regarding `C[C@@H]1OCC2(CCN(c3cnc(C(=O)Nc4cc(F)cc5cccnc45)cn3)CC2)[C@@H]1N`, the growth in [1] was 20.9%; in [2], 32.4%; in experiment [3], 65.1%; in experiment [4] it was 78.1%; in experiment [5] it was 75.3%; in experiment [6], 55.7%. Moreover, the growth in experiment [7] was 94.4%; in [8], 54%; in experiment [9], 44.5%; in [10], 70%; in experiment [11] it was 97.9%; in experiment [12], 78.2%. The growth in [13] is 59.6%; in experiment [14], 41.1%; in [15], 90.8%; in [16], 31.8%; in experiment [17], 45.8%; in experiment [18], 71.9%. The results for the growth in [19] and in experiment [20] were 15.7% and 20.8%, respectively.
For `Cc1ccc2c(n1)C(=O)C(Cl)=C(Nc1ccc(C#N)cc1)C2=O`, the growth is 1.89% (active) in experiment [1]; 106% in experiment [2]; 110% in experiment [3]; 96.4% in experiment [4]; 96.6% in experiment [5]; 89.6% in [6]. Moreover, the growth in [7] was 98.9%; in [8] it was 95.7%; in experiment [9], 70.4%; in [10] it was 99.8%; in [11], 104%; in experiment [12] it was 93%. The growth in experiment [13] is 98%; in [14] it was 16.2%; in experiment [15], 104%; in experiment [16], -58.5% (active); in [17] it was 76.5%; in experiment [18] it was 61.6%. Moreover, the growth in experiment [19] was 3.83% (active); in [20], 7.64% (active).
In the case of `C#Cc1nc(/C=C\CCCCCCC(=O)NO)cs1`, the growth is 65.6% in [1]; 55% in experiment [2]; -57.7% (active) in [3]; 71.6% in experiment [4]; 70.6% in experiment [5]; 66.9% in [6]. In addition, the growth was 31.9% in [7]; 31.2% in [8]; -82% (active) in [9]; 54.1% in [10]; 92.1% in experiment [11]; 82.9% in experiment [12]. The growth in experiment [13] is 80.9%; in experiment [14], -76.2% (active); in experiment [15] it was 42%; in experiment [16] it was 11.3%; in [17], -20.2% (active); in [18], 34.2%. The values for the growth in [19] and in experiment [20] were -40.5% (active) and -24.6% (active), respectively.
Take `Cc1ccsc1[C@H]1c2[nH]c3ccccc3c2C[C@H]2C(=O)N(CCCCCCC(=O)NO)CC(=O)N12`: the growth was 99.1% in [1]; 87.3% in experiment [2]; 51.8% in experiment [3]; 81.1% in experiment [4]; 83.8% in [5]; 78.6% in experiment [6]. Also, the growth in [7] is 83.4%; in experiment [8], 57.9%; in experiment [9], -71.9% (active); in experiment [10], 73.7%; in experiment [11] it was 92%; in experiment [12], 87.3%. The growth in experiment [13] was 86.5%; in experiment [14], 75.6%; in experiment [15] it was 84%; in [16], 93.5%; in experiment [17] it was 90.6%; in [18], 109%. The growth is 26.5% in [19] and 40% in experiment [20].
In the case of `COc1ccc(C2C(C#N)=C(/N=C/c3ccc(Cl)cc3)Oc3c2sc2c(C)cccc32)cc1` (stereo not given), the growth in [1] was 18.8%; in [2] it was 1.39% (active); in [3] it was 29.2%; in experiment [4], 27.9%; in [5], 14.1%; in experiment [6] it was 19.2%. Also, the growth in experiment [7] was 27.8%; in experiment [8], 23%; in experiment [9], 41.6%; in experiment [10], 61.8%; in experiment [11], -12.9% (active); in experiment [12] it was 42.5%. In addition, the growth in experiment [13] is 42.4%; in experiment [14] it was 37.1%; in experiment [15], 76.9%; in experiment [16], 49.1%; in experiment [17], 39%; in [18] it was -11.5% (active). The growth was 18.7% in experiment [19] and 17% in experiment [20].
With `N#Cc1c(-c2cccs2)c(C#N)c(=O)n(Cc2nc3ccccc3[nH]2)c1N`, the growth is 98.2% in experiment [1]; -93% (active) in [2]; 78.7% in experiment [3]; 101% in experiment [4]; 94.2% in experiment [5]; 97.4% in experiment [6]. Further, the growth in experiment [7] is 95.1%; in experiment [8] it was 90.5%; in experiment [9] it was 100%; in experiment [10] it was 110%; in experiment [11], 92.6%; in [12], 90.9%. Moreover, the growth in experiment [13] is 91.8%; in experiment [14], 60%; in [15] it was 152%; in experiment [16], 96.8%; in [17], 80.7%; in [18], 118%. Moreover, the results for the growth in experiment [19] and in experiment [20] were 101% and 102%, respectively.
